Compounds without any hit were thinned out: in the full panel of roughly 83,000, 20% have a hit.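 Note: values are percent growth. 100 is the growth of untreated cells, values between 100 and 0 indicate rising inhibition; between -100 and 0 indicates cell death.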 Unmarked numbers belong to inactive results. Activity calls are given as the source filed them. How the source made its calls: active means growth percent below 10; inactive means the rest.

Among the test systems are RPMI-8226 leukemia; OVCAR-8 ovarian; OVCAR-5 ovarian; OVCAR-4 ovarian; SK-OV-3 ovarian; IGROV1 ovarian; OVCAR-3 ovarian; HS 578T breast; NCI/ADR-RES ovarian; T-47D breast; BT-549 breast; MDA-MB-435 melanoma; SW-620 colon; MCF7 breast; HCT-116 colon; HCC-2998 colon; KM12 colon.
Test in all cases: NCI-60 one-dose screen, 48 h (100 = growth as untreated, 0 = no growth, -100 = all killed)
Conditions in all cases: 10 µM unless noted

In the case of `COc1ccc2nc3cc(Cl)ccc3c(N3CCN(c4ccnc(Nc5ccc(F)cc5)n4)CC3)c2c1`, the growth was 63.4% with RPMI-8226 leukemia; 75.8% in the assay on OVCAR-8 ovarian; 95% in the assay on OVCAR-5 ovarian; 64.8% in the assay with OVCAR-4 ovarian; 111% in the assay with SK-OV-3 ovarian; 87.5% with IGROV1 ovarian. Besides, the growth in the assay with OVCAR-3 ovarian was 82.4%; in the assay on HS 578T breast, 94.2%; in the assay with NCI/ADR-RES ovarian, 71.3%; in the assay on T-47D breast, 54.5%; in the assay with BT-549 breast, 88.3%; in the assay on MDA-MB-435 melanoma, 74.5%. Moreover, the growth in the assay with SW-620 colon is 89.2%; with MCF7 breast it was 48.8%; in the assay on HCT-116 colon it was 41.4%; in the assay on HCC-2998 colon, 79.5%; in the assay on KM12 colon, 79.1%.

Take `N#Cc1cnc2cc(OC[C@H](O)CO)c(NC(=O)CC3CSSC3)cc2c1Nc1ccc(OCc2cccc(F)c2)c(Cl)c1`: the growth was -68.9% (active) with RPMI-8226 leukemia; -54.6% (active) with OVCAR-8 ovarian; -47.8% (active) with OVCAR-5 ovarian; -62.9% (active) in the assay on OVCAR-4 ovarian; -87.5% (active) with SK-OV-3 ovarian; -41.8% (active) with IGROV1 ovarian. Besides, the growth was -89.2% (active) in the assay with OVCAR-3 ovarian; -44.7% (active) in the assay with HS 578T breast; 87.8% in the assay on NCI/ADR-RES ovarian; -61.1% (active) with T-47D breast; -62.2% (active) with BT-549 breast; -82.7% (active) with MDA-MB-435 melanoma. The growth in the assay on SW-620 colon was -70.8% (active); in the assay with MCF7 breast, -69.2% (active); with HCT-116 colon, -42.8% (active); in the assay with HCC-2998 colon it was -81.9% (active); in the assay with KM12 colon it was -81.8% (active).

As for `CSc1nc2c(c(=O)[nH]1)C(c1ccc(Cl)cc1)C1=C(N2)/C(=C/c2ccc(Cl)cc2)CNC1` (stereo not drawn), the growth in the assay with RPMI-8226 leukemia was -13.4% (active); in the assay on OVCAR-8 ovarian it was 31.6%; with OVCAR-5 ovarian, 105%; in the assay on OVCAR-4 ovarian it was 33.1%; with SK-OV-3 ovarian, 87.4%; in the assay with IGROV1 ovarian it was 26.1%. In addition, the growth is 4.17% (active) in the assay with OVCAR-3 ovarian; 68.7% in the assay with HS 578T breast; 74.5% in the assay with NCI/ADR-RES ovarian; 54.3% with T-47D breast; 24.8% in the assay on BT-549 breast; 34.5% in the assay on MDA-MB-435 melanoma. In addition, the growth with SW-620 colon was -9.84% (active); in the assay with MCF7 breast it was 13%; in the assay with HCT-116 colon, -69.5% (active); in the assay on HCC-2998 colon, 17.3%; in the assay with KM12 colon, -24% (active).

Turning to `COc1cc2c(c(OC)c1OC)-c1ccc(NN(C(=O)c3ccccc3)C(=O)c3ccccc3)c(=O)cc1[C@@H](NC(C)=O)CC2` (tested in a mixture with another compound), the growth with RPMI-8226 leukemia is 66.6%; with OVCAR-8 ovarian, 47.1%; in the assay on OVCAR-5 ovarian it was 68%; in the assay with OVCAR-4 ovarian, 63.4%; in the assay on SK-OV-3 ovarian, 20.8%; in the assay with IGROV1 ovarian, 12.3%. The growth with OVCAR-3 ovarian is 2.09% (active); in the assay on HS 578T breast, -6.83% (active); with NCI/ADR-RES ovarian, 74%; in the assay with T-47D breast it was 41.7%; in the assay on BT-549 breast, 37.3%; in the assay with MDA-MB-435 melanoma, -68.8% (active). Moreover, the growth in the assay on SW-620 colon is 17.1%; in the assay with MCF7 breast it was 24%; with HCT-116 colon, 12.1%; with HCC-2998 colon it was 6.05% (active); in the assay on KM12 colon it was 9.8% (active).

Consider `CCN(CC)c1ccc(CN(CC(=O)c2ccc(Cl)c(Cl)c2)Cc2ccccc2)cc1`, for which the growth with RPMI-8226 leukemia is 101%; in the assay with OVCAR-8 ovarian it was 100%; with OVCAR-5 ovarian, 104%; in the assay with OVCAR-4 ovarian, 105%; in the assay with SK-OV-3 ovarian it was 90%; in the assay with IGROV1 ovarian, 107%. Besides, the growth with OVCAR-3 ovarian is 99.2%; in the assay with HS 578T breast, 103%; in the assay on NCI/ADR-RES ovarian, 105%; in the assay on T-47D breast it was 85.5%; in the assay with BT-549 breast, 109%; in the assay with MDA-MB-435 melanoma, 106%. In addition, the growth with SW-620 colon is 96%; in the assay with MCF7 breast, 95.5%; with HCT-116 colon, 104%; in the assay with HCC-2998 colon, 107%; with KM12 colon, 109%.

On to `O=C(/C=C/c1ccc(O)c(O)c1)N1CCN(c2ccc(Cl)cc2)CC1`, for which the growth was 42% in the assay on RPMI-8226 leukemia; 61.6% in the assay on OVCAR-8 ovarian; 95.3% in the assay on OVCAR-5 ovarian; 51.4% in the assay on OVCAR-4 ovarian; 80.7% with SK-OV-3 ovarian; 14.9% in the assay on IGROV1 ovarian. For the same compound, the growth in the assay with OVCAR-3 ovarian is 60.3%; in the assay with HS 578T breast, 80.2%; in the assay with NCI/ADR-RES ovarian it was 58.7%; with T-47D breast, 49.2%; in the assay with BT-549 breast, 56.9%; in the assay on MDA-MB-435 melanoma, 67.9%. In addition, the growth was 64% with SW-620 colon; 74.9% with MCF7 breast; 55.7% with HCT-116 colon; 82.9% in the assay with HCC-2998 colon; 73.5% in the assay with KM12 colon.

Turning to `COc1ccc2c(c1)C(=O)c1c-2c(OCCCN(C)C)nc2cc(Br)ccc12`, the growth in the assay on RPMI-8226 leukemia was 73.4%; with OVCAR-8 ovarian, 3.85% (active); with OVCAR-5 ovarian it was -46% (active); with OVCAR-4 ovarian, 88.6%; in the assay on SK-OV-3 ovarian, 81.3%; with IGROV1 ovarian it was 71.3%. Moreover, the growth in the assay with OVCAR-3 ovarian is 89.1%; in the assay on HS 578T breast, 81.4%; in the assay on NCI/ADR-RES ovarian, 65.6%; with T-47D breast, 84%; in the assay on BT-549 breast it was 89.7%; in the assay with MDA-MB-435 melanoma it was 90.2%. Besides, the growth was 35.7% in the assay on SW-620 colon; 18.5% in the assay on MCF7 breast; 56.8% in the assay with HCT-116 colon; 69.6% in the assay on HCC-2998 colon; 69.7% with KM12 colon.

As to `[O-]/[N+](=C\C=C\c1ccccc1)c1ccccc1`, the growth in the assay with RPMI-8226 leukemia is 87.3%; with OVCAR-8 ovarian, 121%; with OVCAR-5 ovarian, 107%; in the assay with OVCAR-4 ovarian it was 92.1%; with SK-OV-3 ovarian, 110%; in the assay on IGROV1 ovarian, 113%. Further, the growth in the assay on OVCAR-3 ovarian was 99.9%; with HS 578T breast it was 130%; in the assay on NCI/ADR-RES ovarian, 103%; with T-47D breast, 95.6%; with BT-549 breast, 109%; with MDA-MB-435 melanoma, 108%. Further, the growth was 104% in the assay with SW-620 colon; 96.3% in the assay with MCF7 breast; 102% with HCT-116 colon; 103% in the assay on HCC-2998 colon; 100% in the assay with KM12 colon.

As for `c1ccc(N2CCN(c3nncc4ccccc34)CC2)nc1`, the growth with RPMI-8226 leukemia was 107%; in the assay with OVCAR-8 ovarian it was 97.8%; with OVCAR-5 ovarian, 105%; in the assay on OVCAR-4 ovarian it was 109%; in the assay on SK-OV-3 ovarian it was 104%; with IGROV1 ovarian it was 116%. Also, the growth is 99.9% in the assay on OVCAR-3 ovarian; 109% in the assay with HS 578T breast; 109% in the assay with NCI/ADR-RES ovarian; 101% with T-47D breast; 104% in the assay with BT-549 breast; 104% in the assay with MDA-MB-435 melanoma. For the same compound, the growth in the assay with SW-620 colon is 104%; in the assay with MCF7 breast, 105%; with HCT-116 colon, 103%; in the assay on HCC-2998 colon, 117%; with KM12 colon, 104%.

For the origin of these results see PubChem BioAssay (NCI).
